The source of these data is PubChem BioAssay (NCATS).

Records with an inconclusive call do not appear. A call without a number means that no potency is given here. Calls of active or inactive are those of the source. Unless noted, the call rests on the fitted dose curve; in most records, active means well fitted curve in the direction sought with a large enough effect; inconclusive means small, poorly fitted or top-dose-only effect, or another doubt; inactive means no such curve, though single readings can be large; an effect the other way counts as inactive or inconclusive.

The target in experiment [1] is Guanine nucleotide-binding protein G(i) subunit alpha-1 (Homo sapiens) (UniProt P63096). Briefly: qHTS Assay for Inhibitors of RGS12 GoLoco Motif Activity (Green Fluorophore) (AID 879).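 Further: negative values mean loss of peptide binding seen as reduced polarization.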 The gist of the method:
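Fluorescence polarization assay: 50 nM Gαi1 with 10 nM FITC-labeled RGS12 GoLoco peptide in 10 mM Tris pH 7.5, 150 mM NaCl, 0.1 mM GDP, 0.05% NP40, 10 min at room temperature with compound.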

Experiment [2] can be described thus: qHTS Assay for Identification of Small Molecule Agonists for Thrombopoietin (TPO) Signaling Pathway (AID 917). The gist of the method:
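IL-3-dependent murine pro-B Ba/F3 cells, stably transfected with human TPO receptor and GpIIb-promoter luciferase, are incubated 24 hrs at 37 C with test compound and 26 pM TPO; luciferase signal is read after 10 min at room temperature.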
For orientation: Quantitative high-throughput screening tests each substance at several concentrations.

Experiment [3] addresses Muscarinic acetylcholine receptor M1 (Rattus norvegicus) (UniProt P08482). Briefly: qHTS Assay for Antagonists of Acetylcholine Muscarinic M1 Receptor: Measurement of IP-One Response (AID 944). Further: nearly all actives have a fitted effect of over 75% in size. Further: potency means the concentration at half of the fitted maximal effect. The essentials:
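Steps: plate transfected CHO-M1 cells overnight; add test compound, 10 min; add carbachol (200 nM, EC80) in stimulation buffer with LiCl; incubate 30 min; add labelled IP1 tracer and anti-IP1 antibody in lysis buffer; read HTRF after 10 min.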

The nature of experiment [4]: Confirmation and Secondary Assay for Modulators of Hemoglobin Beta Chain Splicing at IVS2 654 locus (AID 910).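 Further: per-well total GFP intensity by laser scanning cytometry after 2-day treatment.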 The essentials:
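HeLa cells stably carrying EGFP interrupted by mutant beta-globin IVS2-654 intron (CMV-driven) were treated with compound for 2 days at 37C; corrected splicing was scored as total peak GFP intensity per well (488 nm excitation, 500-520 nm emission).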

Experiment [5] can be described thus: Confirmation and Secondary Assay for Modulators of Hemoglobin Beta Chain Splicing at IVS2 705 locus (AID 930).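 Further: HeLa cells stably expressing the EGFP-705 splicing reporter; series mostly up to about 46 µM.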 The gist of the method: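 Assay measures total GFP intensity per well in HeLa EGFP-705 cells after 2 days with compound; mis-splicing normally truncates EGFP, so fluorescence indicates corrected splicing.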
Experiment [6] deals with Muscarinic acetylcholine receptor M1 (Rattus norvegicus) (UniProt P08482). Put plainly: qHTS Assay for Antagonists of Acetylcholine Muscarinic M1 Receptor: Kinetic Measurement of Intracellular Calcium Response (AID 943).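 Further: Fluo-4 calcium signal as peak divided by basal fluorescence over 4 min; series mostly up to about 35 µM; nearly all actives have a fitted effect of over 75% in size.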 The gist of the method: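 Intracellular calcium flux, recorded with Fluo-4 in a kinetic plate reader, served as signal; the response to carbachol at EC80 (100 nM final) was taken as maximal over minimal fluorescence after a 10 min compound pre-incubation in rat M1-CHO cells.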

Experiment [7] in a line: qHTS Assay for Identification of Small Molecule Antagonists for NFkB Signaling Pathway (AID 895; active means well fitted inhibition curve with a large enough effect in the signal ratio, with a control signal flat, not every such curve was filed as active; the % refers to the signal ratio). The essentials: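 NFkB-bla ME-180 cervical carcinoma cells with beta-lactamase reporter under NFkB response element; compounds added, then TNF alpha at 10 pM final (EC50), 5 h at 37 C. LiveBLAzer substrate 2 h, room temperature; emission 460/530 nm at 405 nm excitation.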
Experiment [8] is described as follows: qHTS Assay for Identification of Small Molecule Antagonists for Thrombopoietin (TPO) Signaling Pathway (AID 918). Further: potency means the concentration at half of the fitted maximal effect; nearly all actives have a fitted effect of over 60% in size. The following applies: TPO-dependent cell signaling reporter, antagonist mode. The gist of the method:
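First, Ba/F3 reporter cells expressing human TPO receptor were held overnight without IL-3. Next, compound and 26 pM TPO were added. After 24 hrs incubation at 37 C, luciferase luminescence under the Glycoprotein IIb promoter was recorded.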

The target of experiment [9] is Cytochrome P450 3A4 (Homo sapiens) (UniProt P08684). Briefly: qHTS Assay for Inhibitors and Substrates of Cytochrome P450 3A4 (AID 884). Further: series mostly up to about 57 µM; nearly all actives have a fitted effect of over 50% in size. The gist of the method: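 20 nM human CYP3A4 with 25 uM Luciferin-PPXE (at KM) in 200 mM KPO4, preincubated 10 min with compound; NADPH regeneration started a 60 min RT reaction. Luciferin detected by luminescence, normalized to 57 uM ketoconazole as full inhibition.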
Sequence of Cytochrome P450 3A4 (Homo sapiens) (P08684 whole entry, looked up): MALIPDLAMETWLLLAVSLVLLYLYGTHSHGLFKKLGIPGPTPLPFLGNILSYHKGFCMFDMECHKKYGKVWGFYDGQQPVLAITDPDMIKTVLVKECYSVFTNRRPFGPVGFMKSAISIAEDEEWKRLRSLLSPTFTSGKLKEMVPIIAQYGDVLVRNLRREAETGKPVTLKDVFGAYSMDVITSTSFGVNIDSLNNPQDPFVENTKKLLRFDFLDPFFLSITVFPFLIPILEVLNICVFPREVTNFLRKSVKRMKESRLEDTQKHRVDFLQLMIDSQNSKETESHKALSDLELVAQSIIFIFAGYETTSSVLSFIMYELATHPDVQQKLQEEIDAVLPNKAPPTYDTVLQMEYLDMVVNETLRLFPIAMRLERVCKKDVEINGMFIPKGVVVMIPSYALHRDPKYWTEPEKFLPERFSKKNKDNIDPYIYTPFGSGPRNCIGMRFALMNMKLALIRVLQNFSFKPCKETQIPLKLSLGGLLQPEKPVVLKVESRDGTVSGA

Sequence of Muscarinic acetylcholine receptor M1 (Rattus norvegicus) (P08482 whole entry, looked up): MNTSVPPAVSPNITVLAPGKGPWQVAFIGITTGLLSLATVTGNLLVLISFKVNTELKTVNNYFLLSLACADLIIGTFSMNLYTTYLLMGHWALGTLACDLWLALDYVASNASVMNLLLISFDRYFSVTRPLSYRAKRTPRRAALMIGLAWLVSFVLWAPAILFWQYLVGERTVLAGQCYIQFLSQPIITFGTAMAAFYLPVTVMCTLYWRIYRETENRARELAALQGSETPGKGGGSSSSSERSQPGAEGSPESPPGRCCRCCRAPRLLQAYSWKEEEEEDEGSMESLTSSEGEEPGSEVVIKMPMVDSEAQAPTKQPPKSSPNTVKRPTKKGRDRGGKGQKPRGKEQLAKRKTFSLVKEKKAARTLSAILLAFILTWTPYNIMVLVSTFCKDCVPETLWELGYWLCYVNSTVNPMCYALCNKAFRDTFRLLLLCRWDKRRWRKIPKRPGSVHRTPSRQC
Sequence of Guanine nucleotide-binding protein G(i) subunit alpha-1 (Homo sapiens) (P63096 whole entry, looked up): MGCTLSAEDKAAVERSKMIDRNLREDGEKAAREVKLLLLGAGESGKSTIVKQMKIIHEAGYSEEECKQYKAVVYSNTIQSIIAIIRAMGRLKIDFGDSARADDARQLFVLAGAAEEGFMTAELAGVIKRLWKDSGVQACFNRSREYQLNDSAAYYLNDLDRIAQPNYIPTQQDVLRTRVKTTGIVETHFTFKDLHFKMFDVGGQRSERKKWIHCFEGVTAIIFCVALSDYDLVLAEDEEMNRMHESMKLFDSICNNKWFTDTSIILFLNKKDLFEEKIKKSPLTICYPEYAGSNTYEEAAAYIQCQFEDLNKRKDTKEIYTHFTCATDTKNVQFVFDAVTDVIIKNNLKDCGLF

As to `CN1CCc2ccccc2Cc2[nH]c3ccccc3c2CC1`, in [1], the outcome was inactive. For the same molecule, in experiment [2], the Potency result was “inactive”. Further, the Potency in experiment [3] is 15.8 µM (active).

Turning to `NCCCS(=O)(=O)O`, the call in experiment [1], in experiment [4] and in [5] was inactive. Also, the Potency result in [6] and in experiment [3] was “inactive” each time.

`Cn1c(=O)c2[nH]c(-c3ccccc3)nc2n(C)c1=O`: the outcome in experiment [1] was inactive. Further, the Potency entry in [7], in experiment [2] and in experiment [3] was “inactive” in each case.

With `CC(C)NC[C@H](O)COc1cccc2[nH]ccc12`, in experiment [1], the outcome was inactive. In addition, the Potency result in experiment [2] is “inactive”.

`Clc1ccc(N2CCN(Cc3c[nH]c4ncccc34)CC2)cc1`: the call in experiment [1] was inactive. Further, the Potency result in experiment [2] and in experiment [3] was “inactive” each time.

Regarding `NCCCCCCCCCCN`, in experiment [1], the call was inactive. For the same molecule, the Potency entry in experiment [2] and in experiment [3] was “inactive” each time.

Consider `O=Nc1ccc2oc(=O)ccc2c1`, for which, in [1], the molecule was called inactive. In addition, the Potency in [8] was 5.01 µM (active). The Potency result in experiment [6] and in [3] was “inactive” each time.

With `O=C(OCc1ccccc1)c1ccccc1`, in [9], the Potency result was “inactive”.

For `Cc1nc2sccn2c(=O)c1CCN1CCC(=C(c2ccccc2)c2ccc(F)cc2)CC1`, in [9], the Potency entry is “inactive”.
